Calls of active or inactive are those of the source.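 The calls were made as follows, unless noted: active = visually confirmed hit in the image check and inhibition above 20%; inconclusive = visually confirmed hit but inhibition not above 20%; inactive = no visual hit in the image check.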
Tests used:
[1] = inhibitors of TNFa-induced NFkB p65 translocation, primary screen, imaging, HUVEC, MLSMR starter and 10KST1 sets (AID 438;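 active = inhibition above 20% together with a positive visual image hit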;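 also: compound added about 3h40 before a 20 min TNFalpha stimulation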;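 as to inhibition: signal is the nuclear over cytoplasmic p65 intensity ratio per well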); conditions: HUVEC TNFa-induced p65 nuclear translocation; cell count: measured here: nuclei count (cytotoxicity indicator), at 2.08 µM; inhibition: at 2 µM, stronger effect = higher value, 0% TNFa-plus-vehicle, 100% no-TNFa wells
[2] = reduction of polyQ htt aggregates in cells – imaging, exon1htt(103Q)mCFP cells, high-content imaging, primary screen (AID 483;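 active = visual image review flags a hit and inhibition of aggregation exceeds 20%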;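 also: compound exposure lasted 3 days before fixation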;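 as to nuclei count: percent of the per-plate median nuclei count of sample wells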); conditions: exon1htt(103Q)mCFP cell line, aggregate imaging, at 2 µM; inhibition of aggregation: stronger effect = higher value; nuclei count: measured here: cell count, toxicity
[3] = endothelial E-selectin expression blockers – imaging, HUVEC, immunofluorescence, MLSMR starter and 10KST1 sets, primary screen (AID 487); conditions: HUVEC TNFalpha-induced E-selectin immunofluorescence imaging, at 2 µM; inhibition: stronger effect = higher value; nuclei count: measured here: cell number, toxicity;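 as to inhibition: signal is fraction of cell area covered by stained E-selectin grains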;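 as to nuclei count: 100% = median nuclei count of all wells on the same plate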
[4] = molecular target: Voltage-gated potassium channel subunit beta-2 (Rattus norvegicus) (UniProt P62483); test: inhibitors of rat Kvbeta2 reductase activity – biochemical, NADPH fluorescence, primary screen (AID 622;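 active = fluorescence slope higher than the sample average by over 3 SD, cut at about -0.22 in these data, passing the limit was not always enough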;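 also: slope of raw intensity against log time taken from 70 to 1610 s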); conditions: recombinant KvBeta, 4-cyanobenzaldehyde reduction, at 10 µM, stronger effect = higher value
[5] = molecular target: Voltage-gated potassium channel subunit beta-2 (Rattus norvegicus) (UniProt P62483); test: enhancers of rat Kvbeta2 NADPH turnover – biochemical, NADPH fluorescence, primary screen (AID 623;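 active = NADPH fluorescence slope more negative than the mean of all samples by about 3 SD, 99.7% confidence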;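 also: fluorescence intensity change per second fitted from 20 to 320 s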); conditions: Recombinant KvBeta, NADPH fluorescence decrease slope, 10 min; at 10 µM; stronger effect = lower value
[6] = molecular target: Alpha-2C adrenergic receptor (Homo sapiens) (UniProt P18825); test: compounds altering alpha2C-coupled GIRK flux – cell-based, HEK293 alpha2C/GIRK1/2, thallium flux, primary screen (AID 624;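 active = fluorescence slope after compound addition differing from the mean of all screened samples at 99.7% confidence, in either direction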;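 also: slope of fluorescence ratio to pre-addition baseline per second over 15 to 24 s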); conditions: thallium flux BTC fluorescence, at 10 µM, actives lie on both sides
[7] = blockers of RIG-like receptor reporter activation – cell-based, Sendai virus stimulus, luciferase, 10K MLSCN set, TLR/RLR signaling modifier project, primary screen (AID 602276;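 active = inhibition at or above 50% at 10 µM; inactive = inhibition below 50%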;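 also: firefly luciferase from ISG56 promoter only with Renilla not read in this screen; 0% = Sendai virus plus DMSO and 100% = medium plus DMSO without virus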); conditions: HEK293 RL24 IRF3 luciferase reporter, at 10 µM, stronger effect = higher value
[8] = TLR3 IRF3 reporter activation blockers – cell-based, poly I:C stimulus, luciferase, 10K MLSCN set, primary screen (AID 602277;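 active = inhibition of the reporter signal at or above 50%; inactive = inhibition below 50%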); conditions: HEK293-TLR3 RL24 IRF3 luciferase reporter, at 10 µM, stronger effect = higher value

Sequence of Voltage-gated potassium channel subunit beta-2 (Rattus norvegicus) (P62483 whole entry, looked up): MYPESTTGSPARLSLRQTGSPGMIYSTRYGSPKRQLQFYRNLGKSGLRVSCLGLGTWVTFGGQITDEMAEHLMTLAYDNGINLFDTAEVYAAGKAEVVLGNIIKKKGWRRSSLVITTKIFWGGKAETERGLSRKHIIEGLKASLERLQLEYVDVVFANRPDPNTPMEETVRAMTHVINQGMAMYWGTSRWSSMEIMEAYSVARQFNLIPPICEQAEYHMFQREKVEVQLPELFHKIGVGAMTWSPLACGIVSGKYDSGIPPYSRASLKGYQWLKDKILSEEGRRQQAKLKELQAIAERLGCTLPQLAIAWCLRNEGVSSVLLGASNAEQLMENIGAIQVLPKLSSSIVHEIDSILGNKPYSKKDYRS
Sequence of Alpha-2C adrenergic receptor (Homo sapiens) (P18825 whole entry, looked up): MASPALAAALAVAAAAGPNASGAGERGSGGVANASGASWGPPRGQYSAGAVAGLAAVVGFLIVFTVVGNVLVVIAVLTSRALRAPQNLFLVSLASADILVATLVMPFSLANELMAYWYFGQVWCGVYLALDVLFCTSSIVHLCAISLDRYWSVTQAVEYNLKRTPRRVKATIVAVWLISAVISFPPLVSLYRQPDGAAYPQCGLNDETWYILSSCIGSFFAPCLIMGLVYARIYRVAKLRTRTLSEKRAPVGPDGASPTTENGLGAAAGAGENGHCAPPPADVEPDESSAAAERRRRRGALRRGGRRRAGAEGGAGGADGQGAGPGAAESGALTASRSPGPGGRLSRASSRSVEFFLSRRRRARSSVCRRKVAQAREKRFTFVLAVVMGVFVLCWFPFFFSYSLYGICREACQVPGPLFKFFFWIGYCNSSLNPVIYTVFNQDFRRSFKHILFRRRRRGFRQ

SMILES | cell count [1] | inhibition [1] | inhibition of aggregation [2] | nuclei count [2] [%] | inhibition [3] | nuclei count [3] [%] | fluorescence slope [4] | NADPH fluorescence slope [5] | slope [6] | inhibition [7] | inhibition [8]
Fc1ccc(NCc2nnc(SCc3nnc(-c4ccccc4)o3)n2CC2CCCO2)cc1 (configuration not stated) | 571 | -9.7% (inactive) | -6% (inactive) | 56.6 | 14.2% (inactive) | 90.9 | -0.528 (inactive) | 3.2e-05 (inactive) | 0.00596 (inactive) | -28.3% (inactive) | -12.4% (inactive)
CC1CCCCC1NC(=O)CCCc1nc2ccccc2c(=O)[nH]1 (configuration not stated) | 364 | -2.1% (inactive) | 5.3% (inactive) | 87.7 | -11.1% (inactive) | 79.6 | -0.618 (inactive) | -2.3e-05 (inactive) | 0.00379 (inactive) | 7.71% (inactive) | 17.2% (inactive)
C=CCNC(=O)CN(c1cccc(Br)c1)S(C)(=O)=O | 322 | -0.5% (inactive) | 13.9% (inactive) | 95.4 | 21.4% (inactive) | 115 | -0.509 (inactive) | 2.5e-05 (inactive) | 0.00557 (inactive) | 8.3% (inactive) | 14.4% (inactive)
CCOc1cc(C(=O)Nc2ccon2)cc(OCC)c1OCC | 795 | 0.3% (inactive) | -40.4% (inactive) | 104 | -35.9% (inactive) | 108 | -0.387 (inactive) | 1.3e-05 (inactive) | 0.00341 (inactive) | 17.9% (inactive) | 15.6% (inactive)
COc1ccc(N2CCN(Cc3cc(=O)oc4cc(C)c(Cl)c(C)c34)CC2)cc1 | 604 | 0.3% (inactive) | 8.9% (inactive) | 104 | 19% (inactive) | 93.1 | -0.388 (inactive) | 1.5e-05 (inactive) | 0.00505 (inactive) | 17.9% (inactive) | 12% (inactive)
O=C(CSc1nnc(Cn2c(=O)sc3ccccc32)n1-c1ccccc1)NCC1CCCO1 (configuration not stated) | 525 | -6.2% (inactive) | 1.1% (inactive) | 106 | -19.9% (inactive) | 116 | -0.583 (inactive) | -2.3e-05 (inactive) | 0.00648 (inactive) | 12% (inactive) | 37.7% (inactive)
CC(=O)c1n[nH]nc1NC(=O)c1ccccc1 | 574 | -25.8% (inactive) | -6.9% (inactive) | 100 | -46.6% (inactive) | 119 | -0.525 (inactive) | -2.5e-05 (inactive) | 0.00678 (inactive) | 4.32% (inactive) | -46% (inactive)

From PubChem BioAssay
